TGFb inhibitor: qHTS for Inhibitors of TGF-b; hit rate 1.2% among 410,000; HepG2 CAGA-GFP TGF-b/SMAD3 reporter, GFP fluorescence, 18 h; TGF-beta stimulated, 500 pg/mL final; Potency, µM (doses to about 46.1 µM), actives largely listed as inhibitors; note: nearly all actives have a fitted effect of over 65% in size
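Read-out: total well GFP (ex488/em500-530) summed from mean per-cell fluorescence. Cells: HEPG2 CAGA-GFP, 1% FBS DMEM, 18 h at 37 degrees C with 500 pg/mL final TGF-beta. Unstimulated wells served as the full-inhibition control; stimulated DMSO wells = 0%.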
ATXN viability: Viability Counterscreen for Primary qHTS for Inhibitors of ATXN expression; Potency, µM (highest dose often 56.7 µM), most hits filed as cytotoxic; AID 651635, 2014; hit rate 0.49% among 400,000; S2 cells (HEK-293 line with an ATXN2-luciferase reporter) viability, CellTiter-Fluor protease fluorescence, 24 h; note: nearly all actives have a fitted effect of over 40% in size
TDP1 cell noCPT: qHTS for Inhibitors of human tyrosyl-DNA phosphodiesterase 1 (TDP1): qHTS in cells in absence of CPT; DT40 Tdp1-/- hTDP1 cells, no CPT, ATP luminescence, 48 h; Potency, µM (titrated, usually from 46.2 µM), usual class: inhibitors; hit rate 15% among 420,000; note: nearly all actives have a fitted effect of over 55% in size
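Compound effects on proliferation are scored in DT40 Tdp1-/-;hTDP1 cells in the absence of CPT. ATP levels (CellTiter-Glo luminescence) are recorded after a ≥48 hr, 37 °C incubation.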
ATXN2 expr inh: Primary qHTS for Inhibitors of ATXN expression | AID 1745845, 2022 | HEK-293 ATXN2-luciferase reporter, luminescence, 24 h | hit rate 0.72% among 360,000 | Potency, µM (series often up to 57 µM), usual class: inhibitors; note: nearly all actives have a fitted effect of over 55% in size
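ATXN2-luciferase reporter cells (luciferase flanked by upstream and downstream ATXN2 gene portions) were treated 24 h at 37 °C with compounds at up to 57 uM. SteadyGlo luminescence gave expression; GF-AFC fluorescence gave viability.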
HepG2 tox: qHTS for Inhibitors of TGF-b: Cytotox Counterscreen; HepG2 CAGA-GFP viability, ATP luminescence, 18 h; Potency, µM (highest dose often 46.1 µM), most hits filed as cytotoxic; AID 588856, 2011; hit rate 0.76% among 410,000
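HepG2 CAGA-GFP cells (1000/well, DMEM with 1% FBS) received compound, then TGF-beta at 500 pg/mL final, and were incubated 18 hours at 37 degrees C. Viability was read by CellTiter-Glo luminescence. Media-only wells were set as complete cell-killing and DMSO as no toxicity.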
TDP1 cell CPT: qHTS for Inhibitors of human tyrosyl-DNA phosphodiesterase 1 (TDP1): qHTS in cells in presence of CPT | chicken DT40 Tdp1-/-;hTDP1 cells + 20 nM CPT, ATP luminescence, 48 h | hit rate 12% among 420,000 | AID 686979, 2013 | Potency, µM (highest dose often 46.2 µM), most hits filed as inhibitors; note: nearly all actives have a fitted effect of over 55% in size
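Chicken DT40 Tdp1-/- cells complemented with human TDP1, 400 cells/well, exposed to compounds plus 20 nM camptothecin for at least 48 h at 37 C; viability read as ATP content by CellTiter-Glo luminescence.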
Of the large screens only hits and unclear results are named; the others gave an inactive call. Sampled rows, rich in hits. Any-hit rate of the full collection: about 17%. Calls come from the whole dose curve; as a rule, active = well fitted curve in the direction sought with a large enough effect; inconclusive = small, poorly fitted or top-dose-only effect, or another doubt; inactive = no such curve, though single readings can be large; an effect the other way counts as inactive or inconclusive.

c1ccc(C[n+]2cccc3c4ccccc4ccc32)cc1	TGFb inhibitor inconclusive, TDP1 cell noCPT 3.7µM, ATXN2 expr inh inconclusive, TDP1 cell CPT 3.7µM
O=C(CCn1c(=O)[nH]c2ccsc2c1=O)N1CCN(c2ccc([N+](=O)[O-])cc2)CC1	TDP1 cell noCPT inconclusive, TDP1 cell CPT 16.4µM
CC(Nc1ncnc2c1cnn2-c1cccc(Cl)c1)c1ccccc1 (centres undefined)	TGFb inhibitor inconclusive, ATXN viability inconclusive, TDP1 cell noCPT inconclusive, TDP1 cell CPT inconclusive
CCOc1ccc(Sc2cc(C(=O)NCCCOC)c3ccccc3n2)cc1	TDP1 cell noCPT 16µM, TDP1 cell CPT 21µM (no result: ATXN viability, ATXN2 expr inh)
O=C(NC(=S)Nc1ccccn1)c1cccc([N+](=O)[O-])c1	TDP1 cell noCPT 18µM, TDP1 cell CPT inconclusive
COc1ccc(C2=C(N3CCN(c4cc(Cl)ccc4C)CC3)c3ccccc3C2=O)cc1	TDP1 cell noCPT inconclusive, TDP1 cell CPT 21µM
CC(=O)c1ccc2c(c1)C1C=CCC1C(c1ccncc1)N2 (centres undefined)	TDP1 cell noCPT inconclusive
CCn1ncc(/C=N\NC(=O)Cc2ccc([N+](=O)[O-])cc2)c1C	none
O=C(NC(=S)Nc1ccc(Br)cn1)c1cccs1	ATXN viability inconclusive, TDP1 cell noCPT inconclusive, TDP1 cell CPT inconclusive (no result: ATXN2 expr inh)
COc1ccccc1C(CNc1ncnc2sc(C)c(C)c12)N(C)C (centres undefined)	TDP1 cell noCPT 20.6µM, TDP1 cell CPT inconclusive
O=C1CN(C(=O)COc2ccc(Cl)cc2Cl)C(c2ccc(F)cc2)c2cc(F)ccc2N1 (centres undefined)	ATXN viability inconclusive, TDP1 cell noCPT inconclusive, ATXN2 expr inh inconclusive, TDP1 cell CPT 21µM
COc1ncnc2c1oc1ccccc12	none (no result: ATXN2 expr inh)
CC(=O)O[C@@H]1C[C@H]2C(C)(C)C(=O)C=C[C@]2(C)[C@H]2CC[C@@]3(C)[C@H](c4ccoc4)OC(=O)[C@H]4O[C@]43[C@@]21C	TGFb inhibitor inconclusive, TDP1 cell noCPT inconclusive, ATXN2 expr inh inconclusive, TDP1 cell CPT inconclusive (no result: ATXN viability)
Cc1ccc(C)c(N2CCN(C(=O)C3CCC3)CC2)c1	TGFb inhibitor inconclusive
Cc1ccc(S(=O)(=O)NNC(=O)c2cnn(-c3ccc(Cl)cc3)c2C(F)(F)F)cc1	TGFb inhibitor inconclusive, ATXN viability inconclusive
Cn1cc(Br)c(C(=O)N2CCCCCC2)n1	none
C=CCn1c(SCc2csc(-c3ccc(C)cc3)n2)nnc1-c1ccccc1OC	TGFb inhibitor inconclusive, ATXN viability inconclusive, TDP1 cell noCPT 18µM, TDP1 cell CPT 12µM
NS(=O)(=O)c1ccc(CNC(=O)c2csc3c2CCCC3)cc1	none
Nc1nnc(SCCCC(=O)c2ccc(F)cc2)s1	TDP1 cell noCPT inconclusive, TDP1 cell CPT inconclusive
Cc1cccc(C(=O)Oc2ccc(/C=N/NC(=O)c3cc(O)cc(O)c3)cc2)c1	none
CCOc1ccc2ccccc2c1C(=O)N1CCN(c2ccccc2)CC1	ATXN viability inconclusive, TDP1 cell noCPT 16µM, TDP1 cell CPT inconclusive
CSc1nnc(Cn2c(=O)sc3ccccc32)n1-c1ccccc1C	TDP1 cell noCPT 18µM, TDP1 cell CPT inconclusive
Cn1c(=O)c([N+](=O)[O-])c(N2CCSCC2)c2ccccc21	TDP1 cell noCPT inconclusive, TDP1 cell CPT inconclusive
COC(=O)[C@@H]1C[C@H]2CC[C@H](O)C[C@H]2N1Cc1ccc(C)s1	none
COc1ccccc1NS(=O)(=O)c1ccc(C(=O)NCC(c2ccco2)N2CCCCC2)cc1 (centres undefined)	TDP1 cell CPT 15µM

Compound activity deposited in PubChem by National Center for Advancing Translational Sciences (NCATS).
